# Bioassay records deposited in PubChem BioAssay by several laboratories.
# KKLEB cytotox = cytotoxicity in KKLEB CF airway cells, primary screen, cytotoxicity control for CF NF-kB inhibitor project, cell-based, uHTS, fluorescence assay plates; KKLEB CF airway cells viability, ATPlite luminescence, overnight; active compounds read low; cells stimulated with P. aeruginosa culture filtrate; hit rate 0.36% among 360,000; activity change (cytotoxicity), % at 5 µM;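 active means corrected activity change at or below -50% at 5 µM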
# Shn3 3UTR inh = reduction of Shn3 3'UTR firefly luciferase signal, primary screen, Schnurri-3 inhibitor project, cell-based, Clone20 osteoblasts, set 2. Clone20 osteoblast Shn3 3'UTR firefly luciferase, 24 h. inhibition, % at 12.5 µM. hit rate 0.52% among 360,000;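 active means mean inhibition of at least 75% with every replicate also reaching 75%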;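 further: 0% = median of neutral control wells and 100% = pilot-screen positive control compound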
# Peg3 promoter = Peg3 promoter-driven luciferase inhibitors, primary screen, cell-based, HeLa, luciferase luminescence; HeLa PEG-Prom luciferase reporter, overnight; inhibition, % at 20 µM; hit rate 1.7% among 360,000; AID 588405, 2011;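 active means inhibition of at least 50% at 20 µM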
# HIF-2a inh = HIF-2a reporter inhibitors, primary screen, luminescence, 786-0 RCC cells; hit rate 0.72% among 360,000; 786-0 RCC cells HIF-2a reporter, luciferase luminescence, overnight; inhibition, % at 18.8 µM;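 active means inhibition of the luminescence signal of 40% or more relative to plate controls, in a single-dose primary screen at 18.75 µM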
# EBV LMP1 NFkB = EBV LMP1-driven NF-kappaB luciferase reporter inhibitors, primary screen, cell-based, luminescence, single point | LMP1-induced NF-kappaB luciferase reporter cells | inhibition, % at 12.5 µM | AID 504558, 2011 | hit rate 0.69% among 350,000; in the data active means inhibition above about 41%;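 further: 0% = neutral control wells and 100% = reference inhibitor control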
# CF NFkB inh = inhibitors of PAF-induced NF-kB signaling, primary screen, cell-based, GFP fluorescence, uHTS; KKLEB NF-kB-GFP reporter, GFP fluorescence overnight; inhibition, % at 5 µM; hit rate 0.86% among 360,000;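 active means at least 50% inhibition at 5 µM, scaled per plate between neutral and stimulator controls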;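 further: PAF is a Pseudomonas aeruginosa culture filtrate used as stimulus; plate controls were PAF-stimulated DMSO wells for no effect and unstimulated DMSO wells for full effect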
# Active calls of the source: *; . = no result shown; ! = repeats disagree. Hits are enriched below; roughly 2.9% of the tested compounds scored in any of these assays.
SMILES,KKLEB cytotox,Shn3 3UTR inh,Peg3 promoter,HIF-2a inh,EBV LMP1 NFkB,CF NFkB inh
COC(=O)c1cccc(Nc2nc(-c3cccnc3)nc3ccccc23)c1,-11.9,14.7,42.6,-5.4,3.0,34.4
Cc1nc2ccccc2c2oc(C(=O)Nc3ccc(C(C)C)cc3)cc12,-8.7,24.8,-3.6,1.9,7.8,12.9
CC(NC(=O)CSC1=NCCS1)c1ccccc1 (centres undefined),7.6,-4.1,-1.5,16.4,4.2,3.9
Cc1cc(S(=O)(=O)n2ccnc2)c(Cl)cc1Cl,-0.8,-31.0,1.7,12.7,-1.8,19.9
ClC(Cl)(Cl)c1nc2ccccc2n2nncc12,-9.1,7.6,79.2*,32.4,-1.3,11.0
S=C(c1cn(CCOc2ccccc2)c2ccccc12)N1CCCC1,-8.5,9.4,10.2,-11.9,-8.5,10.0
O=C(O)c1ccccc1NC(=S)NC(=O)c1sc2ccccc2c1Cl,-0.8,-8.6,-87.2,-71.8,-3.4,27.6
O=C(CCc1nnc2ccc(NCc3ccco3)nn12)Nc1ccc(F)cc1,-22.2,-18.3,-6.1,13.9,-3.2,19.4
CCn1c(=O)c(CCC(=O)N2CCN(c3ccccn3)CC2)c(C)c2c(C)nn(-c3cccc(C)c3)c21,-19.5,9.5,43.1,-3.9,11.8,44.1
Cc1cc(C)n2c(SCC(=O)N(CC(C)C)c3c(N)n(CC(C)C)c(=O)[nH]c3=O)nnc2n1,14.2,0.7,14.6,17.8,2.6,-13.6
CCOC(=O)/C(C#N)=C/c1cccc(C)c1,-5.6,1.4,72.6*,10.8,3.8,-5.5
COc1cc(NC(=O)c2cc(-c3ccccc3)on2)cc(OC)c1OC,-7.2,-4.6,4.7,-20.1,5.3,6.6
CC1CCN(S(=O)(=O)c2ccc(NC(=O)CCN3C(=O)C4CC=CCC4C3=O)cc2)CC1 (centres undefined),-2.5,2.7,1.2,8.1,1.9,6.3
Cc1ccccc1OCc1nc2ccccc2c(=O)n1/N=C/c1cn[nH]c1-c1ccc(Br)cc1,-11.6,-35.5,61.4*,-5.3,-0.9,30.8
Clc1ccc(CSc2nc3ccncc3[nH]2)cc1,-58.7*,-46.5,-137.1,-126.0,22.0,-4.4
COc1cc(/C=N/NC(=O)c2cc(C34CC5CC(CC(C5)C3)C4)[nH]n2)ccc1O,6.1,5.6,-4.1,12.2,81.1*,-0.8
CC(C)C(=O)N1CCN(c2ccc(NC(=O)COc3ccccc3[N+](=O)[O-])cc2)CC1,-5.7,36.1,90.8*,-6.4,12.1,10.7
Cc1ccc(NC(=O)c2ccc(OCC3CCCO3)cc2)nc1 (centres undefined),5.4,-78.4,-302.9,-165.4,-7.5,-12.2
COc1ccc(OC)c(NC(=O)Nc2ccc3c(c2)OCO3)c1,-0.9,3.6,-59.7,-62.9,-2.1,27.7
CCCCCc1cc(=O)oc2c(C(CCN3CCCC3)c3ccc(N(C)C)cc3)c(OC)cc(OC)c12 (centres undefined),-26.7,-28.3,97.2*,14.7,1.8,14.5
O=C(c1ccc(CS(=O)c2cccc(Cl)c2)o1)N1CCN(C2CCCCC2)CC1 (centres undefined),-4.5,-18.9,17.7,15.6,-34.4,6.4
CN(C)CCCNC(=O)C[C@H]1C[C@H](C(=O)N2CCOCC2)[C@@]2(CCC3CCCC3)c3[nH]c4cc(-c5ccco5)ccc4c3CCN2C1=O,-3.3,-6.6,95.0*,-9.3,-7.6,25.5
O=[N+]([O-])c1ccc(N2CCN(Cc3ccccc3)CC2)s1,2.1,25.1,-1.2,8.7,-1.9,-3.3
COC(C/C=C/[C@@H](O)[C@H](C)OCc1ccccc1)OC,12.9,10.0,-2.2,7.2,4.8,1.5
CC(C)CNc1ncnc2c1sc1nc(N3CCOCC3)c3c(c12)CC(C)(C)OC3,-39.1,13.9,15.7,7.4,7.0,35.2
SMILES,KKLEB cytotox,Shn3 3UTR inh,Peg3 promoter,HIF-2a inh,EBV LMP1 NFkB,CF NFkB inh
COc1cc(OC)cc(C(=O)N[C@H](C(=O)OCC(=O)c2ccc3c(c2)NC(=O)CO3)C(C)C)c1,-8.2,1.7,0.7,17.7,-22.0,-6.8
O=C(c1ccco1)N1CCCC(N2CCN(c3cccc(C(F)(F)F)c3)CC2)C1 (centres undefined),-5.9,4.2,7.0,-12.1,6.2,10.7
Cc1ccc(Cl)cc1N1CCN(C(=O)c2cc3c(=O)[nH]c4ccccc4c3n2C)CC1,-13.7,7.9,56.4*,0.7,33.4,27.4
O=C(CCCN1C(=O)C(=Cc2ccc3c(c2)OCO3)SC1=S)Nc1ccc(C(=O)O)c(O)c1,9.6,-0.6,-5.3,51.5*,.,-30.4
Cc1cc(NC(=O)COC(=O)C2COc3ccccc3O2)no1 (centres undefined),-3.7,6.2,64.0*,11.1,3.4,-4.9
COc1ccc(S(=O)(=O)N2CCOCC2)cc1NC(=O)COC(=O)CCS(=O)(=O)c1ccc(C)cc1,14.9,-56.0,-4.0,-5.4,67.8*,10.1
COc1ccc(Cl)cc1NS(=O)(=O)c1cccc(C(=O)NCCCN2CCCC2=O)c1,4.0,10.8,9.2,7.1,2.9,-5.9
COc1ccccc1/C=C/C(=O)c1ccc(Cl)cc1,-4.3,-23.7,1.6,-68.3,68.1*,0.9
O=C(Nc1nc(-c2ccccn2)cs1)c1ccccc1-n1cnnn1,-16.2,94.6*,33.1,-22.5,23.3,15.2
CCOC(=O)c1cc2c(N)c(C(=O)c3cc(C#N)c(SC)nc3C)sc2nc1C,-63.7*,17.7,28.2,-4.1,8.7,48.5
COc1ccc2[nH]c(-c3cccc(F)c3)cc(=O)c2c1,-10.1,-20.4,-248.9,-127.3,-5.9,55.7*
CCCCCc1cc(=O)oc2c(C(CCN3CCCC(C)C3)c3ccc(OC)cc3)c(OC)cc(OC)c12 (centres undefined),-22.2,28.2,96.2*,7.3,13.5,13.6
COc1ccc(C(=O)c2ccc(N(C)C)cc2)c(OC)c1,-12.6,-6.3,-5.7,-64.2,-11.3,17.1
CCCc1ccc(-c2cc(C(=O)N3CCN(c4ccccn4)CC3)c3ccccc3n2)cc1,-75.6*,26.5,-40.2,-121.9,6.1,12.3
O=C1/C(=C/c2ccc(O)c([N+](=O)[O-])c2)SC(=S)N1Cc1ccccc1,-24.2,18.0,17.7,-36.2,-1.1,38.5
COc1ccc(-n2c(C)c([N+](=O)[O-])c3ccc(O)c(CN4CCCCC4)c32)cc1,-33.2,73.9,10.0,20.1,5.0,73.3*
CCC(C)Sc1cccc(-c2nc3ccc(C)cn3c2NCc2ccccc2)c1 (centres undefined),3.1,76.0,83.2*,-84.2,-3.1,9.9
